Consider 9 compounds from PubChem BioAssay (Tox21).

Assay [1] has as its target Progesterone receptor (Homo sapiens) (UniProt P06401). The experiment in a line: qHTS assay to identify small molecule agonists of the progesterone receptor (PR) signaling pathway (AID 1346784; calls by dose curve; further: nearly all actives have a fitted effect of over 30% in size). The gist of the method:
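Compounds were tested for PR agonism in HEK 293T cells bearing a beta-lactamase gene under UAS control. Treatment lasted 16 hr at 37C; signal came from fluorescence of a FRET substrate.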
On the technique in general: In qHTS, concentration-response curves come from the screen itself.

Assay [2] has the same target. Description: qHTS assay to identify small molecule antagonists of the progesterone receptor (PR) signaling pathway (AID 1346795; active means well fitted inhibition curve with a large enough effect in the signal ratio in the repeat runs, not every such curve was filed as active; the % refers to the signal ratio). Summed up: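 In HEK293T cells bearing the PR-UAS-bla reporter, compound effects on promegestone-driven (1 nM) beta-lactamase expression are assessed after 16 hr using a fluorescent FRET substrate incubated 2 hr at room temperature.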
Assay [3] in a line: qHTS assay to identify small molecule antagonists of the progesterone receptor (PR) signaling pathway - cell viability counter screen (AID 1346798). Further: series mostly up to about 92 µM; nearly all actives have a fitted effect of over 50% in size. The gist of the method:
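Following a 4 hr attachment, PR-UAS-bla HEK293T cells in charcoal-stripped FBS medium were exposed to compounds with R5020 for 16 hr; CellTiter-Glo was added and luminescence read after 30 min at room temperature.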

The nature of assay [4]: qHTS assay to identify small molecule agonists of the progesterone receptor (PR) signaling pathway - cell viability counter screen (AID 1346799; calls by dose curve; further: nearly all actives have a fitted effect of over 45% in size). Summed up: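 Here, 3,000 PR-UAS-bla HEK293T cells per well were treated with compounds for 16 hr after a 6 hr preincubation at 37C and 5% CO2; cell viability is the CellTiter-Glo luminescence signal.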
Assay [5] can be described thus: qHTS assay to identify small molecule antagonists of the TGF-beta/Smad signaling pathway - cell viability counter screen (AID 1346824). Further: nearly all actives have a fitted effect of over 50% in size. The gist of the method: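 SBE-bla HEK 293T cells were plated overnight at 37 C, then given compounds in DMSO plus TGF-beta1 (added as 0.25 ng/mL solution) for 5 hr. After the bla read, CellTiter-Glo was added to the same wells and luminescence read after 30 min at room temperature.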

A short description of assay [6]: qHTS assay to identify small molecule agonists of the TGF-beta/Smad signaling pathway - cell viability counter screen (AID 1346829). Further: top concentration of the series differs between compounds; nearly all actives have a fitted effect of over 45% in size. The gist of the method:
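In parallel with the Smad reporter read, viability of HEK 293T cells stably carrying SBE-bla is quantified by ATP luminescence following 5 hr compound treatment.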

The nature of assay [7]: Human pregnane X receptor (PXR) small molecule agonists, qHTS cell viability counter screen (AID 1346977). Further: nearly all actives have a fitted effect of over 50% in size. Summed up: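 Tox21 qHTS format; PXR-Luc HepG2, 2,000/well, charcoal-stripped FBS 5%. Cpd exposure 24hr. Read: CellTiter-Fluor fluorescence, multiplexed with luciferase.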
The nature of assay [8]: Caspase-3/7 induction in HepG2 cells by small molecules, qHTS assay (AID 1346978). Further: nearly all actives have a fitted effect of over 15% in size. The gist of the method:
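Wild-type HepG2 cells (2,000/well) were settled 5 h at 37 C, 5% CO2, then exposed to compounds in DMSO for 17 h. Caspase-3/7 activity was read by luminescence 30 min after adding Caspase-Glo 3/7 reagent at room temperature.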

A short description of assay [9]: Caspase-3/7 induction in CHO-K1 cells by small molecules, qHTS assay (AID 1346980). Further: nearly all actives have a fitted effect of over 15% in size. Summed up: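 Wild-type cells were seeded at 1,500 per well and settled 5 hr at 37 C, 5% CO2, then exposed to DMSO-dissolved compounds for 17 hr. Caspase-Glo 3/7 reagent was added, and luminescence was read after 30min at room temperature.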
Assay [10] can be described thus: Caspase-3/7 induction in HepG2 cells by small molecules, qHTS cell viability counter screen (AID 1346981). Further: series mostly up to about 92 µM; nearly all actives have a fitted effect of over 30% in size. The gist of the method: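 Cell viability is measured as a cytotoxicity counter screen alongside the Caspase-Glo 3/7 readout in identical wells. Wild-type HepG2 cells are treated with test compounds for 16 hr at 37 C before CellTiter-Fluor addition and a 1-hr incubation.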

Assay [11] deals with Nuclear receptor subfamily 1 group I member 2 (Homo sapiens) (UniProt O75469). The experiment in a line: Human pregnane X receptor (PXR) small molecule agonists, qHTS assay (AID 1346982). Further: nearly all actives have a fitted effect of over 35% in size. Further: potency means the concentration at half of the fitted maximal effect. Summed up: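 Cells: HepG2 stably carrying PXR-Luc. Medium held 5% charcoal-stripped FBS. Compounds in DMSO added after 5 hr plating, incubated 24 hr, then luminescence quantified with ONE-Glo.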
Sequence of Nuclear receptor subfamily 1 group I member 2 (Homo sapiens) (O75469 whole entry, looked up): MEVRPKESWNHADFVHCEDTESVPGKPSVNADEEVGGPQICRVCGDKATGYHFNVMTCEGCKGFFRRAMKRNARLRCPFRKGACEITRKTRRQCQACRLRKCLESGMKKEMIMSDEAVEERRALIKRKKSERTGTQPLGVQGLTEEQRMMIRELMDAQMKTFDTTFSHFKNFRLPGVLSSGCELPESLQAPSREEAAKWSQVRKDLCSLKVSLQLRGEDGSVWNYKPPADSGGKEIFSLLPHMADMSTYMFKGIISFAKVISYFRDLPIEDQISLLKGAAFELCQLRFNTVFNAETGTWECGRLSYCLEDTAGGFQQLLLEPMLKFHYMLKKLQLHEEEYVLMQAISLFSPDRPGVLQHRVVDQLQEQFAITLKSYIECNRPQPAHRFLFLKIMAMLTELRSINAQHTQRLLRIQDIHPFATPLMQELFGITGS

Assay [12] addresses Nuclear receptor subfamily 1 group I member 2 (Rattus norvegicus) (UniProt Q9R1A7). Description: Rat pregnane X receptor (rPXR) activation by small molecules, qHTS assay (AID 1346983). Further: nearly all actives have a fitted effect of over 20% in size. The settings on record: rPXR luciferase reporter cells, One-Glo luminescence, 24 h; active compounds read high. The gist of the method: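 Cell-based rPXR luciferase reporter assay, 2,000 cells per well, rested 5hr at 37 C before compound addition in DMSO, then 24 hr at 37 C. One-Glo reagent was added and luminescence read after 30 min at room temperature.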

In assay [13] the target is Nuclear receptor subfamily 1 group I member 2 (Homo sapiens) (UniProt O75469). Description: CYP3A4 induction through human pregnane X receptor (PXR) by small molecules, qHTS assay (AID 1346984). Further: nearly all actives have a fitted effect of over 40% in size. The gist of the method: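 Quantitative HTS in DPX-2 cells, i.e. HepG2 transfected with PXR response element and CYP3A4-promoter luciferase. Compounds in DMSO incubated 24hr at 37C; then P450-Glo CYP3A4 substrate, 3uM final, 3hr; One-Glo luminescence.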

Assay [14] shares this target. Description: Human pregnane X receptor (PXR) activation by small molecules, qHTS assay (AID 1346985). Further: nearly all actives have a fitted effect of over 40% in size. Summed up: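 DPX-2 cells (HepG2 co-transfected with a PXR response element and a CYP3A4-promoter luciferase construct) were seeded at 2,000 per well, rested 5 hr at 37C, then exposed to DMSO-dissolved compounds for 24 hr. Activation was read as luciferase luminescence.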

Assay [15] addresses Cytochrome P450 2D6 (Homo sapiens) (UniProt P10635). Description: Cytochrome P450 Family 2 Subfamily D Member 6 (CYP2D6) small molecule antagonists: luciferase reporter qHTS assay (AID 1671196). Further: nearly all actives have a fitted effect of over 50% in size. Further: potency means the concentration at half of the fitted maximal effect. Summed up: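 Enzyme and proluciferin substrate were first combined with test chemical for 10 min at room temperature. Adding NADPH regeneration solution started a 1 h reaction, stopped with luciferin detection reagent and read by luminescence 20 min later.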

The target of assay [16] is Cytochrome P450 2C19 (Homo sapiens) (UniProt P33261). Description: Cytochrome P450 Family 2 Subfamily C Member 19 (CYP2C19) small molecule antagonists: luciferase reporter qHTS assay (AID 1671197). Further: nearly all actives have a fitted effect of over 65% in size. Further: potency means the concentration at half of the fitted maximal effect. The gist of the method:
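Compounds were tested on CYP2C19 activity via proluciferin conversion to luciferin. The 37C, 1 h reaction followed NADPH addition; detection reagent stopped it.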
For orientation: In a reporter assay the amount or activity of a reporter protein is the signal.

A short description of assay [17]: qHTS assay to identify small molecule agonists of the TGF-beta/Smad signaling pathway (AID 1346859; active means well fitted activation curve with a large enough effect in the signal ratio in the repeat runs, not every such curve was filed as active; the % refers to the signal ratio; further: series mostly up to about 77 µM). The gist of the method: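 Each well held 4,000 SBE-bla HEK 293T cells incubated overnight before compound addition; 5 hr later the cleavable FRET substrate went on for 2 hr at room temperature, and fluorescence was read at two emissions.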
In assay [18] the target is Thyrotropin-releasing hormone receptor (Homo sapiens) (UniProt P34981). The experiment in a line: qHTS assay to identify small molecule agonists of the thyrotropin-releasing hormone receptor (TRHR) signaling pathway (AID 1346891; calls by dose curve; further: series mostly up to about 58 µM). Summed up:
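Screening of agonists relied on calcium signalling in HEK293 cells expressing human TRHR: dye loading 2 h at 37 °C preceded compound addition and a 3-min fluorescence time course.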

Assay [19] can be described thus: Caspase-3/7 induction in CHO-K1 cells by small molecules, qHTS cell viability counter screen (AID 1346979). Further: nearly all actives have a fitted effect of over 35% in size. The gist of the method:
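CellTiter-Fluor viability check, qHTS format: wild-type CHO-K1, 16hr compound treatment, 1hr reagent incubation, fluorescence read.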

The target of assay [20] is Thyrotropin-releasing hormone receptor (Homo sapiens) (UniProt P34981). Description: qHTS assay to identify small molecule antagonists of the thyrotropin-releasing hormone receptor (TRHR) signaling pathway (AID 1346877; active means well fitted inhibition curve with a large enough effect in the repeat runs, not every such curve was filed as active; further: series mostly up to about 51 µM). Summed up: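 Antagonism is measured as suppression of the calcium response to 1 nM TRH in TRHR-HEK293 cells that have been dye-loaded for 2 h at 37 °C after overnight plating. Each compound is tested at 15 concentrations in triplicate.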
Sequence of Thyrotropin-releasing hormone receptor (Homo sapiens) (P34981 whole entry, looked up): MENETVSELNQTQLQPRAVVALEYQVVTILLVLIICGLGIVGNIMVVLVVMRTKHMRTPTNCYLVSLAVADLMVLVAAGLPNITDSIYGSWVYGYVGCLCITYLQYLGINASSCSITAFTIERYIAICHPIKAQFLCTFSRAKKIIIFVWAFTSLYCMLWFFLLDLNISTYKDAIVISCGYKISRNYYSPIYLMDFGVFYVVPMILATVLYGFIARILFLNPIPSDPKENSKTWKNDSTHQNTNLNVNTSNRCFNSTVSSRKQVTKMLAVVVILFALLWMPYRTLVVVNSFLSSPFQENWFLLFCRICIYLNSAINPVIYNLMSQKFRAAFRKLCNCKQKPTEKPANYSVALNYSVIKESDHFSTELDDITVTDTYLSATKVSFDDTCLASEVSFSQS

Values without a mark were called inactive. Records with an inconclusive call do not appear. Active and inactive are the calls of the source. Unless noted, the call rests on the fitted dose curve; in most records, active means well fitted curve in the direction sought with a large enough effect in the repeat runs; inconclusive means weak or mixed curves; inactive means no such curve, though single readings can be large; an effect the other way counts as inactive or inconclusive.
On the % scale 0 is the no-effect control and ±100 the full control effect.

Sequence of Progesterone receptor (Homo sapiens) (P06401 whole entry, looked up): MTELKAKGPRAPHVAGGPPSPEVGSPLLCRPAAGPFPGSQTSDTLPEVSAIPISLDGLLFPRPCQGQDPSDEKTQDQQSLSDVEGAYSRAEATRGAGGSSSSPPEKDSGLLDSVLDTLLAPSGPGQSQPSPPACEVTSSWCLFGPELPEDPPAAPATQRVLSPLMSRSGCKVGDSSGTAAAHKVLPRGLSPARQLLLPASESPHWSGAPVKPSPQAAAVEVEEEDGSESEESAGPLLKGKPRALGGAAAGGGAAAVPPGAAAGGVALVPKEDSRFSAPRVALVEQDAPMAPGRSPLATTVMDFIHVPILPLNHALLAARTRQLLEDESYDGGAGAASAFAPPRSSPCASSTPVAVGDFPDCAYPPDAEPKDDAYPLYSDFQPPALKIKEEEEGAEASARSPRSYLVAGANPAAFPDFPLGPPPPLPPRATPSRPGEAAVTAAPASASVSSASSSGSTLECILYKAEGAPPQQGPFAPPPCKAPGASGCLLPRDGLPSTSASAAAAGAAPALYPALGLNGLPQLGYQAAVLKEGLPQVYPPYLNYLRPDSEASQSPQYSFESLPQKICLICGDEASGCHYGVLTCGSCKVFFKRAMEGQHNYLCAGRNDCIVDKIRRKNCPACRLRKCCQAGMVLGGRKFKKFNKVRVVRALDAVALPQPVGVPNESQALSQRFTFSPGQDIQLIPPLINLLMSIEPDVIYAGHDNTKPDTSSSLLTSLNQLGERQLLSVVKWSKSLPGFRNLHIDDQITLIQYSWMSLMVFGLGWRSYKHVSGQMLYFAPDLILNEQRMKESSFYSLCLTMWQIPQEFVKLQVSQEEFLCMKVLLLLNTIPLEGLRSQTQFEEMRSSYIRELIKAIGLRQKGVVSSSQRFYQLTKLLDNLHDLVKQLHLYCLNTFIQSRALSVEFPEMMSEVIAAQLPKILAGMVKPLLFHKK
Sequence of Cytochrome P450 2D6 (Homo sapiens) (P10635 whole entry, looked up): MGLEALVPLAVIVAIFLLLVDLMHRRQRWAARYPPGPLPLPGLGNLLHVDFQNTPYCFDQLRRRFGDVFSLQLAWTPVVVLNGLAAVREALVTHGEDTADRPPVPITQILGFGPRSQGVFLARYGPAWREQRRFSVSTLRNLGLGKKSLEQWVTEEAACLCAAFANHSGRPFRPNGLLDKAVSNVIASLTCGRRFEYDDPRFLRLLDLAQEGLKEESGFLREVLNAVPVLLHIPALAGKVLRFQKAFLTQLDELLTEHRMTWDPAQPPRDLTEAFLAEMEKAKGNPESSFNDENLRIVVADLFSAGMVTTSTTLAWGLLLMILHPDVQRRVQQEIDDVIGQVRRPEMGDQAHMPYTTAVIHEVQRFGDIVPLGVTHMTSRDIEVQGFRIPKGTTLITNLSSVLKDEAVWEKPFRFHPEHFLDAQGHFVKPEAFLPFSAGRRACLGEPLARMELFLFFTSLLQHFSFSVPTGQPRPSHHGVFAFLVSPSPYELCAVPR
Sequence of Cytochrome P450 2C19 (Homo sapiens) (P33261 whole entry, looked up): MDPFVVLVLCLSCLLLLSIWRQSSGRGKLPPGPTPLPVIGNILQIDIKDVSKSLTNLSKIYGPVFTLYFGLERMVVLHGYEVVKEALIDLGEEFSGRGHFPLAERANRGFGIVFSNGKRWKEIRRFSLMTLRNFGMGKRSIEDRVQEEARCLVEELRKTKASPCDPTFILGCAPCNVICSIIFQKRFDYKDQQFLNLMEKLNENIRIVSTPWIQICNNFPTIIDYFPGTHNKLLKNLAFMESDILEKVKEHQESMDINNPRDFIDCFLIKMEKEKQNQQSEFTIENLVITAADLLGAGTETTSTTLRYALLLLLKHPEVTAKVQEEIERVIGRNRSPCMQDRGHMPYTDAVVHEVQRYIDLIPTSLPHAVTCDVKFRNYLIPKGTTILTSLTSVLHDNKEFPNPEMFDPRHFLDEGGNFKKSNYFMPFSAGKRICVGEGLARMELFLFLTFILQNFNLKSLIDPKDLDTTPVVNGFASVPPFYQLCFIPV
Sequence of Nuclear receptor subfamily 1 group I member 2 (Rattus norvegicus) (Q9R1A7 whole entry, looked up): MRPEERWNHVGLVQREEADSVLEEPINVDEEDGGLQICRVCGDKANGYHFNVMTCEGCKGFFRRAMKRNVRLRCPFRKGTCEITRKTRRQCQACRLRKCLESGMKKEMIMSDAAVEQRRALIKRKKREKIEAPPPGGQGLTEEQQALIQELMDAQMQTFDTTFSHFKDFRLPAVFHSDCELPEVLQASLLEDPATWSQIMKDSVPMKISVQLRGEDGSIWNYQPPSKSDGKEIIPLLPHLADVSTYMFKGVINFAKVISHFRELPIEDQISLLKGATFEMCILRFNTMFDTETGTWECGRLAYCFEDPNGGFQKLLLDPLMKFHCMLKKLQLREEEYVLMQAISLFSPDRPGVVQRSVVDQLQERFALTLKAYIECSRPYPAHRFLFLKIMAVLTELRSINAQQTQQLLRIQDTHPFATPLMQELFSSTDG

For the compound `CC(=C(CCOC(=O)C(C)C)SSC(CCOC(=O)C(C)C)=C(C)N(C=O)Cc1cnc(C)nc1N)N(C=O)Cc1cnc(C)nc1N`, the Potency entry in assay [1], in assay [2], in assay [3], in [4], in [7] and in assay [8] was “inactive” each time. The Potency result in assay [10], in assay [11], in [13], in assay [14], in assay [15] and in assay [16] was “inactive” in each case. Also, the compound was classed as inactive in assay [5], in assay [6] and in assay [9]. In addition, in assay [12], the max activation is -2.83%.
As for `CCCCCCCCC(=O)Cl`, the Potency result in assay [1], in [2], in assay [3], in [4], in assay [7] and in [8] was “inactive” each time. Besides, the Potency entry in [19], in assay [10] and in [11] was “inactive” throughout. The result in assay [6], in assay [17], in assay [18] and in [9] was inactive.
On to `CCCCCCCCC1CCC(=O)O1` (centres undefined), for which the Potency result in assay [1], in [2], in assay [3], in assay [4], in assay [7] and in assay [8] was “inactive” each time. Besides, the Potency result in assay [19] and in [10] was “inactive” in each case. The result in assay [6], in [17] and in assay [9] was inactive. The Potency in assay [11] was 30.6 µM (active); in assay [16], 56.4 µM (active).
On to `CC1(CO)CN(c2ccccc2)NC1=O` (centres undefined), for which the Potency entry in [1], in assay [2], in assay [3], in assay [4], in assay [7] and in assay [19] was “inactive” in each case. The Potency result in [10] was “inactive”. The result in [6], in [17], in assay [20] and in [9] was inactive. The Potency in assay [15] was 28.3 µM (active); in assay [16] it was 20 µM (active).
For `CCCC/C=C/C=C\C=O`, the Potency entry in assay [1], in assay [2], in [3], in assay [4], in assay [7] and in assay [8] was “inactive” in each case. Besides, the Potency entry in assay [10] was “inactive”. The result in assay [5], in assay [6] and in [9] was inactive. In assay [11], the Potency was 24.3 µM (active).
Turning to `O=C(NCCN1CCOCC1)c1ccc(Cl)cc1`, the Potency entry in assay [1], in assay [2], in [3], in assay [4], in assay [7] and in assay [19] was “inactive” each time. Further, the Potency entry in [10], in assay [11], in [13] and in [14] was “inactive” each time. Moreover, the compound was called inactive in [6], in assay [17] and in assay [9]. In addition, in assay [12], the max activation was 1.47%. Further, in assay [16], the Potency is 34.7 µM (active).
Take `C[C@@H](Oc1ccc(CNC(=O)c2cccnc2Oc2ccc3c(c2)OCO3)c(F)c1)C(=O)O`: the Potency result in assay [1], in assay [2], in assay [3], in assay [4], in assay [7] and in [8] was “inactive” each time. Also, the Potency result in [10], in assay [11], in assay [15] and in assay [16] was “inactive” throughout. Further, the call in assay [6], in assay [17], in [20] and in assay [9] was inactive.
With `CC(C)C(=O)OCc1cccc(OC(=O)[C@@H]2N3C(=O)[C@@H](NC(=O)Cc4ccccc4)[C@H]3SC2(C)C)c1`, the Potency entry in assay [1], in assay [2], in assay [3], in [4], in assay [7] and in assay [8] was “inactive” each time. In addition, the Potency result in assay [19], in [10], in assay [15] and in assay [16] was “inactive” each time. In addition, the compound was called inactive in assay [6], in assay [17], in assay [20], in assay [18] and in assay [9].
Consider `Cc1cc(NC(=O)C2=C(O)c3ccccc3S(=O)(=O)N2C)no1`, for which the Potency result in [1], in assay [2], in assay [3], in assay [4], in assay [7] and in assay [8] was “inactive” throughout. In addition, the Potency result in assay [19], in assay [10] and in assay [16] was “inactive” in each case. The compound was classed as inactive in [6], in assay [17], in assay [20], in assay [18] and in assay [9].
